Among the test systems are T-47D breast; BT-549 breast; MDA-MB-435 melanoma; SW-620 colon; MCF7 breast; HCT-116 colon; HCC-2998 colon; KM12 colon.
Common to all, as to assay: NCI-60 one-dose screen, 48 h (100 = growth as untreated, 0 = no growth, -100 = all killed)
Holding throughout (conditions): 10 µM unless noted

About 83,000 compounds went through this panel and 20% of them were active in at least one assay; those are over-represented in the sample as a whole.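 Values shown are percent growth following 48 h exposure of cells in 96-well plates to a single concentration of compound; below 10 was considered active.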 Unmarked numbers belong to inactive results. Calls of active or inactive are those of the source.

Turning to `CC(C)(C)c1nn(-c2ccccc2)c2c1C(=O)CSC(c1ccc3c(c1)OCO3)N2` (stereo not given), the growth with T-47D breast is 84.4%; in the test with BT-549 breast, 112%; in the test with MDA-MB-435 melanoma, 99.6%; in the test on SW-620 colon it was 108%; in the test with MCF7 breast, 90.3%; in the test with HCT-116 colon, 85.6%. Besides, the growth in the test on HCC-2998 colon was 105%; with KM12 colon, 101%.

As for `O=[N+]([O-])c1ccc(SSc2ccc([N+](=O)[O-])cc2Cl)c(Cl)c1`, the growth in the test on T-47D breast was 70.6%; with BT-549 breast, 97.4%; in the test with MDA-MB-435 melanoma, 113%; in the test on SW-620 colon it was 97.6%; with MCF7 breast it was 77.3%; in the test with HCT-116 colon it was 91.1%. For the same compound, the growth is 106% with HCC-2998 colon and 98% in the test on KM12 colon.

Consider `NC(=O)c1ccc[n+](Cc2ccccc2)c1`, for which the growth is 106% in the test on T-47D breast; 118% in the test with BT-549 breast; 98.2% in the test on MDA-MB-435 melanoma; 102% in the test with SW-620 colon; 103% with MCF7 breast; 99.9% in the test on HCT-116 colon. Besides, the growth with HCC-2998 colon and in the test with KM12 colon was 102% each time.

In the case of `CCOC(=O)C(CCCCC(NC(C)=O)(C(=O)OCC)C(=O)OCC)(NC(C)=O)C(=O)OCC`, the growth with T-47D breast was 89.4%; with BT-549 breast, 107%; with MDA-MB-435 melanoma it was 104%; in the test on SW-620 colon, 104%; in the test with MCF7 breast, 98.3%; in the test with HCT-116 colon, 105%. The figures for the growth with HCC-2998 colon and in the test on KM12 colon were 109% and 100%, respectively.

Turning to `COc1ccc(-c2cc(-c3ccc(OC)cc3)c3sc(=O)[nH]c3n2)cc1`, the growth in the test on T-47D breast is 78.6%; with BT-549 breast, 92.9%; in the test with MDA-MB-435 melanoma it was 107%; in the test on SW-620 colon, 95.9%; with MCF7 breast, 87.4%; in the test on HCT-116 colon it was 96.8%. The growth in the test on HCC-2998 colon was 98.7%; in the test with KM12 colon, 93.9%.

With `CCOC(OCC)c1cnc2nc(NC(C)=O)[nH]c(=O)c2n1`, the growth in the test on T-47D breast is 99.9%; in the test on BT-549 breast, 112%; in the test on MDA-MB-435 melanoma it was 105%; with SW-620 colon, 103%; in the test with MCF7 breast it was 96.4%; in the test with HCT-116 colon, 102%. Besides, the growth in the test on HCC-2998 colon was 107%; in the test with KM12 colon, 108%.

As for `O=C1Nc2ccc(Cl)cc2/C1=C\c1c(-c2ccc(F)cc2)nc2ccccn12`, the growth with T-47D breast was 9.64% (active); in the test on BT-549 breast, 15.7%; in the test with MDA-MB-435 melanoma it was -34.5% (active); in the test on SW-620 colon, 8.89% (active); in the test with MCF7 breast, -9.38% (active); with HCT-116 colon, -78.7% (active). The growth with HCC-2998 colon was 44.7%; with KM12 colon, -32.1% (active).

For `CCN1C(=O)N(CC)C2C1N=C(SC)N2/N=C/C=C/c1ccccc1OC` (stereo not given), the growth in the test with T-47D breast is 54.2%; in the test on BT-549 breast, 12.8%; in the test with MDA-MB-435 melanoma it was 2.95% (active); in the test on SW-620 colon it was 22.7%; in the test with MCF7 breast, 12.9%; in the test with HCT-116 colon it was 6.51% (active). Further, the results for the growth in the test with HCC-2998 colon and in the test with KM12 colon were 10.5% and 4.92% (active), respectively.

On to `CCCCCN(CCCCC)C(=O)C(CCC(=O)O)NC(=O)c1ccc(Cl)c(Cl)c1` (stereo not given), for which the growth in the test with T-47D breast was 102%; in the test on BT-549 breast, 132%; with MDA-MB-435 melanoma, 112%; in the test on SW-620 colon it was 106%; in the test with MCF7 breast, 96.7%; in the test with HCT-116 colon, 112%. The growth in the test with HCC-2998 colon was 113%; in the test on KM12 colon, 114%.

With `CCc1onc(-c2ccc(OC)cc2)c1-c1ccccc1OCCN(CC)CC`, the growth was 91.7% in the test on T-47D breast; 81.1% in the test with BT-549 breast; 90.5% in the test on MDA-MB-435 melanoma; 94.7% in the test on SW-620 colon; 95.6% in the test on MCF7 breast; 70.9% with HCT-116 colon. Besides, the values for the growth with HCC-2998 colon and in the test with KM12 colon were 80.8% and 93.1%, respectively.

With `CCCCc1nc(Cl)c(C2CC(c3ccc(S(N)(=O)=O)cc3)=NN2c2ccc(C#N)cc2)[nH]1` (stereo not given), the growth is 68.7% in the test on T-47D breast; 80.6% in the test on BT-549 breast; 93.9% with MDA-MB-435 melanoma; 91.8% in the test on SW-620 colon; 76.1% in the test with MCF7 breast; 85.8% in the test with HCT-116 colon. Moreover, the values for the growth in the test on HCC-2998 colon and in the test with KM12 colon were 109% and 99.8%, respectively.

With `COc1cc(C2CC(c3ccc(Cl)cc3)=NN2C=O)ccc1Oc1ccnc2cc(Cl)ccc12` (stereo not given), the growth in the test with T-47D breast was 56.4%; in the test on BT-549 breast it was 94.7%; in the test on MDA-MB-435 melanoma, 73.3%; with SW-620 colon, 84.5%; with MCF7 breast, 53.4%; in the test with HCT-116 colon, 49.2%. Further, the results for the growth with HCC-2998 colon and in the test with KM12 colon were 72.8% and 76.2%, respectively.

Take `CN(C)CCCN1c2ccccc2CCc2ccccc21`: the growth in the test with T-47D breast was 91.8%; in the test on BT-549 breast, 95.8%; in the test with MDA-MB-435 melanoma, 102%; with SW-620 colon, 111%; in the test on MCF7 breast it was 80.5%; in the test with HCT-116 colon it was 96.6%. The growth in the test on HCC-2998 colon is 99.7%; in the test with KM12 colon it was 103%.

With `CNC1=C([N+](=O)[O-])C(c2ccccc2O)C(C#N)=C(c2cccs2)O1` (stereo not given), the growth was 81.7% in the test on T-47D breast; 100% in the test on BT-549 breast; 97.8% with MDA-MB-435 melanoma; 99.9% in the test on SW-620 colon; 92.3% in the test on MCF7 breast; 98.7% with HCT-116 colon. Moreover, the growth was 114% in the test with HCC-2998 colon and 99.8% in the test with KM12 colon.

Regarding `CCNCCCn1c2c(c3ccc(Cl)cc3c1=O)C(=O)c1cc(OC)cnc1-2`, the growth in the test on T-47D breast is 16.6%; with BT-549 breast, 39.8%; in the test with MDA-MB-435 melanoma, 68.1%; with SW-620 colon, -64.5% (active); in the test on MCF7 breast it was -64.9% (active); in the test with HCT-116 colon, -95.8% (active). Besides, the growth was 68% in the test with HCC-2998 colon and 32.8% with KM12 colon.

For the origin of these results see PubChem BioAssay (NCI).
